Compounds without any hit were thinned out: in the full panel of roughly 83,000, 20% have a hit.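 Activity criterion: percent growth below 10, measured after cells in 96-well plates were exposed to a single compound concentration for 48 hours.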 The source made the active and inactive calls.
Legend:
Assay in all cases: NCI-60 one-dose screen, 48 h (100 = growth as untreated, 0 = no growth, -100 = all killed)
EKVX NSCLC = conditions: 10 µM
SN12C renal = conditions: 10 µM unless noted
UO-31 renal = conditions: 10 µM unless noted
TK-10 renal = conditions: 10 µM unless noted
ACHN renal = conditions: 10 µM unless noted
CAKI-1 renal = conditions: 10 µM unless noted
A498 renal = conditions: 10 µM unless noted
MOLT-4 leukemia = conditions: 10 µM unless noted
CCRF-CEM leukemia = conditions: 10 µM

Measured: growth

O=C(Nc1ccc(-n2cc(-c3ccncc3)c(-c3ccc(Cl)c(O)c3)n2)cc1)c1cc(Cl)cc(Cl)c1
inactive: EKVX NSCLC 75.7% | SN12C renal 70.2% | UO-31 renal 12.3% | TK-10 renal 61.3% | ACHN renal 57.3% | A498 renal 95.9% | MOLT-4 leukemia 24.3%
active: CAKI-1 renal -32.1%

COC(=O)C(C(=O)OC)C(Br)C(Br)C(Br)c1ccccc1 (stereo not given)
inactive: SN12C renal 97.9% | UO-31 renal 77.7% | A498 renal 116% | MOLT-4 leukemia 63.8%
active: CCRF-CEM leukemia -28.9%

O=C1OC(c2ccc(-c3ccccc3)cc2)=C/C1=C/c1c2ccccc2cc2ccccc12
inactive: EKVX NSCLC 65.5% | SN12C renal 101% | UO-31 renal 92.8% | TK-10 renal 77.9% | ACHN renal 97.6% | A498 renal 83.7% | CCRF-CEM leukemia 69.9% | MOLT-4 leukemia 72.6%

COc1cc(-c2nn(-c3ccc(NC(=O)c4cc(Cl)cc(Cl)c4)cc3)cc2-c2ccncc2)ccc1Cl
inactive: EKVX NSCLC 80.1% | SN12C renal 91.9% | UO-31 renal 65.7% | TK-10 renal 69.4% | ACHN renal 94.9% | CAKI-1 renal 38.8% | A498 renal 78.9% | MOLT-4 leukemia 27.6%

CCN(CC)CCNc1ncnc2c1cnn2-c1ccc(Cl)cc1
inactive: EKVX NSCLC 82.8% | SN12C renal 80.6% | TK-10 renal 118% | ACHN renal 92.6% | CAKI-1 renal 61.5% | A498 renal 73.1% | CCRF-CEM leukemia 50.8% | MOLT-4 leukemia 92.9%

Cc1[nH]n(C(=S)Nc2nc3cc(Cl)c(F)cc3s2)c(=O)c1N=Nc1ccc(F)c(Cl)c1
inactive: EKVX NSCLC 80.1% | SN12C renal 100% | UO-31 renal 93% | TK-10 renal 129% | ACHN renal 104% | A498 renal 65.8% | CCRF-CEM leukemia 19.3%
active: MOLT-4 leukemia -16.5%

N#Cc1c2cccnc2c2nnc3cc(Cl)c(Cl)cc3n12
inactive: EKVX NSCLC 80.8% | SN12C renal 75% | UO-31 renal 30.8% | ACHN renal 10.2% | A498 renal 80.9% | CCRF-CEM leukemia 29.1%
active: TK-10 renal -31.8% | CAKI-1 renal -3.12% | MOLT-4 leukemia 7.72%

O=c1c2c(c3ccccc3n1-c1ccccc1)NC(=S)NC2c1ccc(Cl)cc1 (stereo not given)
active: CCRF-CEM leukemia 7.43%
inactive: EKVX NSCLC 20% | SN12C renal 50.1% | UO-31 renal 47.6% | TK-10 renal 10.8% | ACHN renal 52.7% | CAKI-1 renal 33.2% | MOLT-4 leukemia 25.4%

COC(=O)c1cc(O)c2cc3c(cc2c1-c1cc(OC)c(OC)c(OC)c1)OCO3
inactive: EKVX NSCLC 55.8% | UO-31 renal 44.8% | TK-10 renal 43.2% | ACHN renal 36.8% | CAKI-1 renal 30.2% | A498 renal 45.6% | MOLT-4 leukemia 35.3%
active: CCRF-CEM leukemia 8.87%

COc1cc(-c2nn(-c3ccc(NC(=O)Nc4ccc(Cl)c(C(F)(F)F)c4)cc3)cc2-c2ccncc2)ccc1Cl
active: EKVX NSCLC 3.21% | TK-10 renal -3.21% | ACHN renal 5.32% | CAKI-1 renal -5.53% | A498 renal 6.77% | MOLT-4 leukemia 1.77%
inactive: SN12C renal 26.2% | UO-31 renal 24.5%

O=[N+]([O-])c1ccc(-c2ncc(-c3ccc(O)cc3O)[nH]2)cc1
active: CCRF-CEM leukemia -19.1%
inactive: EKVX NSCLC 92.4% | SN12C renal 101% | UO-31 renal 102% | TK-10 renal 124% | ACHN renal 106% | A498 renal 101% | MOLT-4 leukemia 99.1%

O=C(Nc1cccc2[nH]c(C(F)(F)F)nc12)c1ccc(F)cc1
inactive: UO-31 renal 63% | TK-10 renal 113% | ACHN renal 82.7% | CAKI-1 renal 84% | A498 renal 19% | CCRF-CEM leukemia 51.7% | MOLT-4 leukemia 65.5%

CCCCn1c(Cc2ccc(OC)cc2)nc2cc(OC)c(OC)cc2c1=O
inactive: EKVX NSCLC 44.8% | SN12C renal 88.6% | UO-31 renal 74.7% | TK-10 renal 67.2% | ACHN renal 80.9% | CCRF-CEM leukemia 53.1% | MOLT-4 leukemia 49.1%

CCCCCCCCCC(C)NC(=O)CCl (stereo not given)
inactive: SN12C renal 75.1% | UO-31 renal 83.7% | ACHN renal 93% | CAKI-1 renal 93.4% | A498 renal 91.3% | MOLT-4 leukemia 72.1%

C/C=C/C/C=C/[C@H](C)C[C@H](O)[C@@H]1C[C@@H]2O[C@H]2/C=C/[C@@H]2OC(C)(C)O[C@H]2/C=C/C[C@H](C)CC(=O)O1
active: UO-31 renal 5.37%
inactive: EKVX NSCLC 67.2% | SN12C renal 38.2% | TK-10 renal 18.8% | ACHN renal 38.4% | CAKI-1 renal 19.2% | A498 renal 96.5% | CCRF-CEM leukemia 24.7% | MOLT-4 leukemia 34.6%

COc1cc(-c2nn(-c3ccc(NC(=O)Nc4ccc(Cl)c(Cl)c4)cc3)cc2-c2ccncc2)ccc1Cl
active: TK-10 renal -12.6% | MOLT-4 leukemia 9.31%
inactive: EKVX NSCLC 33.6% | SN12C renal 43.4% | UO-31 renal 33.4% | ACHN renal 20.9% | CAKI-1 renal 30.2% | A498 renal 38.7% | CCRF-CEM leukemia 11.7%

COc1cc2cn3c4ccc(O)cc4[nH]c(=O)c3c2cc1OC
active: UO-31 renal -32.2% | TK-10 renal -22.6% | ACHN renal -26% | CAKI-1 renal -51.7% | A498 renal -20.6% | CCRF-CEM leukemia 5.83% | MOLT-4 leukemia -9.94%
inactive: EKVX NSCLC 18.4% | SN12C renal 37%

COc1cc(-c2nn(-c3ccc(NC(=O)c4ccc(Cl)c(Cl)c4)cc3)cc2-c2ccncc2)ccc1Cl
inactive: EKVX NSCLC 73% | SN12C renal 79.4% | UO-31 renal 36.3% | TK-10 renal 17.2% | ACHN renal 74.1% | A498 renal 81.4% | CCRF-CEM leukemia 67.6% | MOLT-4 leukemia 28.7%

COC(=O)CC(=O)C(=O)OC
inactive: SN12C renal 107% | UO-31 renal 91.4% | ACHN renal 100% | CAKI-1 renal 133% | A498 renal 113% | MOLT-4 leukemia 97.9%

CC(=O)N1CCN(CCNC(=O)n2cc(-c3ccncc3)c(-c3ccc(O)c(Cl)c3)n2)CC1
inactive: EKVX NSCLC 133% | SN12C renal 102% | UO-31 renal 131% | TK-10 renal 87.2% | ACHN renal 105% | CAKI-1 renal 136% | CCRF-CEM leukemia 95.8% | MOLT-4 leukemia 85.8%

O=C(Nc1ccc(-n2cc(-c3ccncc3)c(-c3ccc(Cl)c(O)c3)n2)cc1)Nc1cc(C(F)(F)F)cc(C(F)(F)F)c1
inactive: EKVX NSCLC 15.9% | SN12C renal 30.1% | UO-31 renal 35.3% | ACHN renal 12% | A498 renal 17.7%
active: CCRF-CEM leukemia 2.13% | MOLT-4 leukemia 9.3%

CC(CCN1CCN(CCC(C)CC(C)(C)C)C1CC(C)CC(C)(C)C)CC(C)(C)C (stereo not given)
inactive: EKVX NSCLC 82.6% | SN12C renal 91.2% | UO-31 renal 66.2% | TK-10 renal 85.2% | ACHN renal 90.4% | CAKI-1 renal 96.4% | A498 renal 112% | CCRF-CEM leukemia 83.1% | MOLT-4 leukemia 88.7%

O=c1c2c(c3ccccc3n1-c1ccccc1)NC(=S)NC2c1ccccc1 (stereo not given)
active: CCRF-CEM leukemia -25%
inactive: EKVX NSCLC 97.1% | SN12C renal 90.4% | UO-31 renal 71.7% | TK-10 renal 226% | ACHN renal 96.1% | CAKI-1 renal 105% | A498 renal 102% | MOLT-4 leukemia 66.2%
